Test results: PubChem BioAssay (EPA / NIEHS)
Calls of active or inactive are those of the source. How the source made its calls: active means hit-call score of the fitted dose curve at least 0.9, where 1 is the maximum; inactive means score below 0.9.

Legend:
Details in all cases: mRNA level, 48 h; actives raise or lower the signal
[1] = read-out: Peroxisomal acyl-coenzyme A oxidase 1 (ACOX1) gene, ACOX1 (gene 51); experiment: LTEA_HepaRG_ACOX1: Life Technologies and Expression Analysis (LTEA) Assay for Peroxisomal acyl-coenzyme A oxidase 1 (ACOX1) gene using HepaRG (AID 2283467)
Method in brief: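 Measured by qRT-PCR against three housekeeping genes: ACOX1 transcript change in human HepaRG cells after 48 h dosing. Concentrations ran up to 100 uM in half-log steps. Curves were fitted bidirectionally relative to 0.5% DMSO.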

[2] = read-out: Alkaline Phosphatase, Placental (ALPP) gene, ALPP (gene 250); experiment: LTEA_HepaRG_ALPP: Life Technologies and Expression Analysis (LTEA) Assay for Alkaline Phosphatase, Placental (ALPP) gene using HepaRG (AID 2283468)
Method in brief: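 Expression of ALPP was quantified by qRT-PCR against three housekeeping genes in human HepaRG cultures treated for 48 h with an eight-point concentration series up to 100 uM. Activity in either direction was fitted relative to 0.5% DMSO.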

[3] = read-out: Bcl-2 (BAD) gene, BAD (gene 572); experiment: LTEA_HepaRG_BAD: Life Technologies and Expression Analysis (LTEA) Assay for Bcl-2 (BAD) gene using HepaRG (AID 2283469)
Method in brief: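 BAD transcript change, measured by qRT-PCR against three housekeeping genes and fitted in both directions relative to 0.5% DMSO, after 48 h chemical treatment of human HepaRG liver cells at concentrations up to 100 uM.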

[4] = read-out: Bcl-2 (BAX) gene, BAX (gene 581); experiment: LTEA_HepaRG_BAX: Life Technologies and Expression Analysis (LTEA) Assay for Bcl-2 (BAX) gene using HepaRG (AID 2283470)
Method in brief: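 Differentiated HepaRG cells exposed 48 h in serum-free induction medium, eight half-log concentrations from 100 uM, in duplicate, 0.5% DMSO vehicle. BAX mRNA by TaqMan qRT-PCR, normalised to ACTB, GAPDH and POLR2A.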

[5] = read-out: adenosine kinase (ADK) gene, ADK (gene 132); experiment: LTEA_HepaRG_ADK: Life Technologies and Expression Analysis (LTEA) Assay for adenosine kinase (ADK) gene using HepaRG (AID 2283471)
Method in brief: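 Differentiated HepaRG cells dosed 48 h in serum-free induction medium, 0.5% DMSO vehicle, eight half-log concentrations from 100 uM, in duplicate. ADK mRNA by TaqMan qRT-PCR normalised to ACTB, GAPDH, POLR2A; bidirectional fit versus DMSO.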

[6] = read-out: Alpha-fetoprotein (AFP) gene, AFP (gene 174); experiment: LTEA_HepaRG_AFP: Life Technologies and Expression Analysis (LTEA) Assay for Alpha-fetoprotein (AFP) gene using HepaRG (AID 2283472)
Method in brief: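 Differentiated human HepaRG cells exposed 48 h in serum-free induction medium, 8-point half-log series from 100 uM in 0.5% DMSO, duplicate. AFP mRNA by qRT-PCR, normalized to ACTB, GAPDH, POLR2A; bidirectional fit vs DMSO.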

BCL2L11 (gene 10018) = experiment: LTEA_HepaRG_BCL2L11: Life Technologies and Expression Analysis (LTEA) Assay for Bcl-2 (BCL2L11) gene using HepaRG (AID 2283473)
Method in brief: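 Cells were plated, cultured 48 h, switched to serum-free induction medium, then dosed in duplicate for 48 h at eight half-log concentrations up to 100 uM. Lysates underwent RNA isolation and TaqMan qRT-PCR; gain or loss versus DMSO was fitted.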

[7] = read-out: Apolipoprotein A-V (APOA5) gene, APOA5 (gene 116519); experiment: LTEA_HepaRG_APOA5: Life Technologies and Expression Analysis (LTEA) Assay for Apolipoprotein A-V (APOA5) gene using HepaRG (AID 2283474)
Method in brief: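 Human liver HepaRG cells are treated 48 h with test chemicals (100 uM top, half-log dilutions, 0.5% DMSO). APOA5 mRNA induction or loss is measured by qRT-PCR relative to vehicle.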

[8] = read-out: Apoptosis regulator Bcl-2 (Homo sapiens) (UniProt P10415); experiment: LTEA_HepaRG_BCL2: Life Technologies and Expression Analysis (LTEA) Assay for Bcl-2 gene using HepaRG (AID 2283475)
Method in brief: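 Differentiated human HepaRG cells in serum-free induction medium exposed 48 h, in duplicate, to 8-point half-log series from 100 uM in 0.5% DMSO. BCL2 mRNA by qRT-PCR (TaqMan/Fluidigm), normalized to ACTB, GAPDH, POLR2A; bidirectional fit against DMSO.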

[9] = read-out: Bcl-2 (BID) gene, BID (gene 637); experiment: LTEA_HepaRG_BID: Life Technologies and Expression Analysis (LTEA) Assay for Bcl-2 (BID) gene using HepaRG (AID 2283476)
Method in brief: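 Gene expression by qRT-PCR in HepaRG cells after 48 h exposure, duplicate wells, eight half-log concentrations topping at 100 uM in 0.5% DMSO. Normalized to ACTB, GAPDH, POLR2A; bidirectional fitting relative to DMSO.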

Caspase-3 (Homo sapiens) = Caspase-3 (Homo sapiens) (UniProt P42574); experiment: LTEA_HepaRG_CASP3: Life Technologies and Expression Analysis (LTEA) Assay for cysteine-aspartic acid protease (CASP3) using HepaRG (AID 2283477)
Method in brief: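 In HepaRG liver cells dosed for 48 h at up to 100 uM (eight-point, duplicate), CASP3 expression changes are scored by qRT-PCR. Activity is fitted in both directions with 0.5% DMSO as baseline.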

[10] = read-out: Cytochrome P450 (CYP24A1), CYP24A1 (gene 1591); experiment: LTEA_HepaRG_CYP24A1: Life Technologies and Expression Analysis (LTEA) Assay for Cytochrome P450 (CYP24A1) using HepaRG (AID 2283478)
Method in brief: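 Human liver HepaRG cultures receive each chemical for 48 h across an eight-point half-log series topping at 100 uM in 0.5% DMSO. Induction or suppression of CYP24A1 mRNA is scored relative to vehicle after housekeeping-gene normalization.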

[11] = read-out: Cytochrome P450 (CYP1A2), CYP1A2 (gene 1544); experiment: LTEA_HepaRG_CYP1A2: Life Technologies and Expression Analysis (LTEA) Assay for Cytochrome P450 (CYP1A2) using HepaRG (AID 2283479)
Method in brief: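 Assesses CYP1A2 mRNA in human HepaRG liver cells after 48 h chemical exposure at up to 100 uM. Values come from qRT-PCR with bidirectional curve fitting relative to DMSO.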

[12] = read-out: cysteine-aspartic acid protease (CASP8), CASP8 (gene 841); experiment: LTEA_HepaRG_CASP8: Life Technologies and Expression Analysis (LTEA) Assay for cysteine-aspartic acid protease (CASP8) using HepaRG (AID 2283480)
Method in brief: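 HepaRG, 48 h exposure, duplicate wells; 8 conc, half-log from 100 uM, 0.5% DMSO. Serum-free induction medium. CASP8 mRNA by TaqMan qRT-PCR, norm. ACTB/GAPDH/POLR2A; gain/loss fitted vs DMSO.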

[13] = read-out: Cytochrome P450 2C19 (Homo sapiens) (UniProt P33261); experiment: LTEA_HepaRG_CYP2C19: Life Technologies and Expression Analysis (LTEA) Assay for CYP2C19 using HepaRG (AID 2283482)
Method in brief: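 Human HepaRG liver cells received test chemicals for 48 h (highest 100 uM, half-log dilutions in 0.5% DMSO). CYP2C19 mRNA induction or loss is read by multiplexed qRT-PCR and fitted in both directions versus vehicle.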

CYP2C8 (gene 1558) = experiment: LTEA_HepaRG_CYP2C8: Life Technologies and Expression Analysis (LTEA) Assay for CYP2C8 using HepaRG (AID 2283483)
Method in brief: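 CYP2C8 mRNA induction or loss, by qRT-PCR normalized to ACTB/GAPDH/POLR2A, is read in HepaRG cells after 48 h treatment. Concentrations run from 100 uM down in half-log dilutions, with 0.5% DMSO as vehicle and baseline.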

CYP2C9 (gene 1559) = experiment: LTEA_HepaRG_CYP2C9: Life Technologies and Expression Analysis (LTEA) Assay for CYP2C9 using HepaRG (AID 2283484)
Method in brief: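 Cells plated 48 h, switched to serum-free induction medium, then treated in duplicate for 48 h at eight concentrations (max 100 uM, 0.5% DMSO). RNA then analysed by qRT-PCR for CYP2C9; curves fitted in both directions relative to DMSO.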

CYP2E1 (gene 1571) = experiment: LTEA_HepaRG_CYP2E1: Life Technologies and Expression Analysis (LTEA) Assay for CYP2E1 using HepaRG (AID 2283485)
Method in brief: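 HepaRG cells, plated 48 h, then exposed 48 h in serum-free induction medium to eight half-log concentrations from 100 uM in 0.5% DMSO, duplicate. CYP2E1 mRNA by qRT-PCR, normalized to ACTB/GAPDH/POLR2A; bidirectional fit versus DMSO.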

CYP4A11 (gene 1579) = experiment: LTEA_HepaRG_CYP4A11: Life Technologies and Expression Analysis (LTEA) Assay for CYP4A11 using HepaRG (AID 2283486)
Method in brief: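 Readout is CYP4A11 mRNA induction or suppression (qRT-PCR, ACTB/GAPDH/POLR2A normalization) in human HepaRG cells after 48 h chemical treatment, concentrations to 100 uM in 0.5% DMSO, fitted bidirectionally against vehicle.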

[14] = read-out: Cytochrome P450 (CYP2B6), CYP2B6 (gene 1555); experiment: LTEA_HepaRG_CYP2B6: Life Technologies and Expression Analysis (LTEA) Assay for Cytochrome P450 (CYP2B6) using HepaRG (AID 2283481)
Method in brief: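 Using 48 h treatment of HepaRG cells in serum-free induction medium, concentrations spanned half-log steps from 100 uM in 0.5% DMSO vehicle. CYP2B6 mRNA induction or loss is scored by qRT-PCR against DMSO.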

Measured: AC50

Apoptosis regulator Bcl-2 (Homo sapiens), sequence (P10415 whole entry, looked up): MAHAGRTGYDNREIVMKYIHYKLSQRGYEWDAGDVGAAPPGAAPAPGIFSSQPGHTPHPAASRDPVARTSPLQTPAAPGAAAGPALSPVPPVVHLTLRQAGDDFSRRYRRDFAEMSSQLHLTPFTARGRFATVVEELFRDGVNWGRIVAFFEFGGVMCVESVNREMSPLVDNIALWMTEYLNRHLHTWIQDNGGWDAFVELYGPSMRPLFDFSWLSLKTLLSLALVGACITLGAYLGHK
Cytochrome P450 2C19 (Homo sapiens), sequence (P33261 whole entry, looked up): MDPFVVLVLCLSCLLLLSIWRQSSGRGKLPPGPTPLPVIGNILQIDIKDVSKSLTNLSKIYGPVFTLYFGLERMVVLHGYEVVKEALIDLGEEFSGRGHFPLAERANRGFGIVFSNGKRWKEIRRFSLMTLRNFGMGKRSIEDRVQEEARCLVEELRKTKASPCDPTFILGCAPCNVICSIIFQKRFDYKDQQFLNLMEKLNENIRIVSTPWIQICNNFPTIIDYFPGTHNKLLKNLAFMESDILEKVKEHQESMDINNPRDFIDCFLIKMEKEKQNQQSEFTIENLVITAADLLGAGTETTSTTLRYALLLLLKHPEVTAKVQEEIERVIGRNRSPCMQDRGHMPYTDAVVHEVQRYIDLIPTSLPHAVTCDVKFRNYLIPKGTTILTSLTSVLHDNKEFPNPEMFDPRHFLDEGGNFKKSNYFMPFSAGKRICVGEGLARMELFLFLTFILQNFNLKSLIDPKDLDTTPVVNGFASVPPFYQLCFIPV
Caspase-3 (Homo sapiens), sequence (P42574 whole entry, looked up): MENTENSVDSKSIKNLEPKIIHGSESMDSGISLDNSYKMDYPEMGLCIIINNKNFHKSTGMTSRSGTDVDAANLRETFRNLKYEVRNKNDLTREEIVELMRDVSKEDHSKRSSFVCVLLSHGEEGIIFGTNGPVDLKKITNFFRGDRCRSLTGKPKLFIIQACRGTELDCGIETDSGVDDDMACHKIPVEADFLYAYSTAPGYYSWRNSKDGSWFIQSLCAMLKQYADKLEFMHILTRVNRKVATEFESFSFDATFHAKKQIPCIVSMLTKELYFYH

COc1cccc(C(=O)NN(C(=O)c2cc(C)cc(C)c2)C(C)(C)C)c1C
active: [6] 7.69 µM | [11] 18.7 µM | [13] 1.49 µM | CYP2C8 (gene 1558) 3.61 µM | CYP2E1 (gene 1571) 23.5 µM
not listed: [14]
inactive: all other assays above

CCC(=NOC/C=C/Cl)C1=C(O)CC(C2CCOCC2)CC1=O (stereo unspecified)
inactive: all assays above

N#CSCSC#N
active: [2] 12.5 µM | [4] 50 µM | [6] 80.2 µM | BCL2L11 (gene 10018) 78.8 µM | [14] 92.3 µM | [13] 90.8 µM | CYP2C8 (gene 1558) 89.4 µM | CYP2C9 (gene 1559) 66.5 µM | CYP2E1 (gene 1571) 82.9 µM | CYP4A11 (gene 1579) 81.5 µM
inactive: all other assays above

C[N+]1(C)CCCCC1
not listed: [14]
inactive: all other assays above

CCc1cccc(CC)c1N(COC)C(=O)CCl
active: [14] 50 µM
inactive: all other assays above

CCOP(=S)(Oc1cnc(C(C)(C)C)nc1)OC(C)C (stereo unspecified)
active: [1] 2.27 µM | [6] 19.4 µM | [13] 11.5 µM | CYP2E1 (gene 1571) 26.8 µM | CYP4A11 (gene 1579) 50 µM
not listed: [14]
inactive: all other assays above

O=[N+]([O-])c1cc(C(F)(F)F)c(Cl)c([N+](=O)[O-])c1Nc1ncc(C(F)(F)F)cc1Cl
active: [1] 60.2 µM | [2] 9.95 µM | [5] 50 µM | [6] 23 µM | BCL2L11 (gene 10018) 66.3 µM | [11] 8.27 µM | [13] 26 µM | CYP2C8 (gene 1558) 26.8 µM | CYP2C9 (gene 1559) 17.8 µM | CYP2E1 (gene 1571) 13.1 µM | CYP4A11 (gene 1579) 27.6 µM
inactive: [3] | [4] | [7] | [8] | [9] | Caspase-3 (Homo sapiens) | [10] | [12]
